Compound activity: PubChem, National Center for Advancing Translational Sciences (NCATS)
FLuc modulator – qHTS profiling assay for firefly luciferase inhibitor/activator using purifed enzyme and Km concentrations of substrates (counterscreen for miR-21 project). 6.9% of 360,000 active. purified FLuc, Km substrates, luminescence inhibition. Potency, µM (doses to about 57.5 µM), inactives show top-dose activity change, negative = inhibition, actives largely listed as inhibitors. Luciferin 4-monooxygenase (Photinus pyralis), P08659;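 note: plate controls were vehicle for no effect and reference inhibitor for full effect; nearly all actives have a fitted effect of over 55% in size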
Target sequence (P08659 whole entry, looked up): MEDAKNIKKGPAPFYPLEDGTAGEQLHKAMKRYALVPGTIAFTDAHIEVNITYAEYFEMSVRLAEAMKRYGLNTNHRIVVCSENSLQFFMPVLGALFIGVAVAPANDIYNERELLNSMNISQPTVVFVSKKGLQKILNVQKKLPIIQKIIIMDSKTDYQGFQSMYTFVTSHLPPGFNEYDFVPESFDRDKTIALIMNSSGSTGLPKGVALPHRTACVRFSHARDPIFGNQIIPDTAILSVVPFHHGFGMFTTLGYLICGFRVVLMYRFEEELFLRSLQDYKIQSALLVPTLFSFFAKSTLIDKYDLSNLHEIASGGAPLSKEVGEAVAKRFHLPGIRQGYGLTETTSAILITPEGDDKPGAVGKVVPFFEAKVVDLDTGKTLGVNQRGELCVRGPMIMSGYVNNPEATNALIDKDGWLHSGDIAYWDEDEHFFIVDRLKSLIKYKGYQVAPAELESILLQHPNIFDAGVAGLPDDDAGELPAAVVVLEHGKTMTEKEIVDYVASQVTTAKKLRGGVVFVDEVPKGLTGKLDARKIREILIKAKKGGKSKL
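Purified P. pyralis luciferase (10nM final) with 10uM D-luciferin and 10uM ATP (Km levels) in 50mM Tris acetate pH 7.5, 10mM Mg acetate, 0.01% Tween-20, 0.05% BSA; qHTS 6-point titration, ~60 µM downward; luminescence read.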
p53 reactivator – qHTS assay for re-activators of p53 using a Luc reporter. H1299 p53-A138V BP100-luciferase reporter, luminescence, 24 h. Potency, µM (titrated, usually from 92.2 µM), inactives show at the top dose activity change, positive = activation, usual class: activators. 0.063% of 320,000 active. AID 504706, 2011; note: % of control where 0% means no effect; nearly all actives have a fitted effect of over 45% in size
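H1299 (p53-null), stable ts p53-A138V + BP100-Luc; 1000 cells/well, Opti-MEM/10% FBS; cpd 4 pt, 1:5; 24 h, 37 deg C, 5% CO2; detection reagent 10 min RT; luminescence.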
SMN2 splice up – qHTS Assay for Enhancers of SMN2 Splice Variant Expression; AID 1458, 2008; Potency, µM (top dose mostly 46.1 µM), for the others: top-dose activity change, positive = activation, hits mostly activators; 2.8% of 210,000 active; HEK293 SMN2-luciferase splicing reporter, luminescence, 30-36 h; note: % of control where 0% means no effect; nearly all actives have a fitted effect of over 55% in size
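HEK293 cells carry an SMN2 […]–luciferase reporter in which exon 7 inclusion puts luciferase in frame. Cells were plated 10-12 h before compound addition, then incubated 30-36 h at 37C. ONE-Glo luminescence was read; sodium butyrate at 4.5 mM final served as control.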
ELG1 genotox – qHTS screen for small molecules that induce genotoxicity in human embryonic kidney (HEK293T) cells expressing luciferase-tagged ELG1; HEK293T ELG1-luciferase reporter, luminescence, 16 h; 1.3% of 330,000 active; Potency, µM (highest dose often 46 µM), for inactives: at the top dose activity change, positive = activation, usual class: activators; note: % of control where 0% means no effect; nearly all actives have a fitted effect of over 60% in size
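Quantitative HTS format in 1536-well plates. HEK293T ELG1-luciferase reporter cells receive test compound and are incubated 16 hr at 37 °C, 5% CO2; ONE-Glo added, 30 min room temperature, then luminescence read.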
Rab9 promoter act – qHTS Assay for Rab9 Promoter Activators. 2.8% of 320,000 active. Potency, µM (series often up to 9.22 µM), inactives show at the top dose activation, negative = inhibition, hits mostly activators. Huh7 Rab9 promoter-luciferase reporter, luminescence, 24 h; note: % of control where 0% means no effect; nearly all actives have a fitted effect of over 60% in size
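Using Huh7 cells stably transfected with Rab9 promoter–luciferase, compounds were incubated 24 h at 37 °C, 5% CO2; luciferase luminescence was read 10 min after reagent addition.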
NPC1 promoter act – qHTS Assay for NPC1 Promoter Activators. Huh7 NPC1 promoter luciferase reporter, 24 h. Potency, µM (series often up to 9.22 µM), for the others: at the highest dose activation, actives largely listed as activators. 2.4% of 320,000 active. AID 485313, 2010; note: % of control where 0% means no effect; nearly all actives have a fitted effect of over 60% in size
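Stably transfected Huh7 (NPC1 promoter→luciferase), 1500 cells/well in Opti-MEM + 10% FBS, 2 h settle, then compound 24 h at 37 °C. Luminescence after 10 min with Amplite reagent.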
The depositor's hits bear a star; ? = inconclusive; . = no result shown; [ ] = dose if it differs, or a comment. A selection: hits, their analogues and other compounds. The true share with any hit is near 7.4%. Calls come from the whole dose curve; as a rule, active = well fitted curve in the direction sought with a large enough effect; inconclusive = small, poorly fitted or top-dose-only effect, or another doubt; inactive = no such curve, though single readings can be large; an effect the other way counts as inactive or inconclusive. Potency is the fitted concentration of half-maximal effect.

SMILES	FLuc modulator	p53 reactivator	SMN2 splice up	ELG1 genotox	Rab9 promoter act	NPC1 promoter act
Oc1ccccc1/C=N/NC(=S)NCCc1ccccc1	27µM*	10%	.	-3%	27%	29%
Cc1ccnc(NC(=O)COC(=O)c2ccc(F)cc2F)n1	-1%	-1%	.	-1%	-1%	0%
COCCOC(=O)c1c(NC(=O)CN2c3ccccc3CC2C)sc(C(N)=O)c1C (centres undefined)	-2%	-5%	6%	-6%	-1%	-3%
COc1cccc(NC(=O)Nc2ccc3c(c2)nnn3C)c1	6.7µM*	16%	18µM*	10%	?	?
COc1ccccc1C(=O)OCc1ccc2sc(C)nc2c1	17µM*	7%	3%	1%	20%	-1%
S=c1[nH]nc(-c2ccncc2)n1/N=C/C=C/c1ccccc1	?	-2%	.	-12%	-1%	-1%
c1ccc(NCc2nc(-c3ccccc3)no2)cc1	17µM*	?	?	23µM*	?	?
Cc1ccc(NC(=O)CN(C)S(=O)(=O)c2cnc[nH]2)cc1	5%	.	-1%	.	.	.
O=C1CNC(=O)/C(=C\c2ccc(F)cc2)N1	2%	0%	.	0%	1%	4%
Cc1c(C(=O)Nc2ccc(-n3c(C)nc4ccccc4c3=O)cc2)cccc1[N+](=O)[O-]	1%	.	.	.	.	.
Cc1ccc(S(=O)(=O)c2c(Nc3ccccc3)sc(C(=O)c3ccc4c(c3)OCO4)c2N)cc1	-1%	.	.	.	.	.
CCOC(=O)c1sc(NC(=O)Nc2cccc(Cl)c2)cc1C	1.7µM*	?	?	?	?	2.5µM*
CO[C@@H]1/C=C\O[C@]2(C)Oc3c(C)c(O)c4c(O)c(c(CN5CCN(C)CC5)c(O)c4c3C2=O)NC(=O)/C(C)=C\C=C[C@@H](C)[C@@H](O)[C@H](C)[C@@H](O)C(C)[C@H](OC(C)=O)[C@@H]1C (some centres undefined)	.	.	-11%[9.22 µM]	.	.	.
O=C(NCC1CCCO1)c1ccc2[nH]c3c(c2c1)CCCC3 (centres undefined)	21µM*	12%	.	12%	26%	5%
CC(=O)N1CCN(c2nc3ccc(Br)cc3s2)CC1	15µM*	?	.	?	?	3.2µM*
O=C(Nc1cccc(Cl)c1)N1N=CCC1c1ccccc1 (centres undefined)	-3%	-2%	.	-3%	-1%	1%
C/C(=N\NC(=O)c1ccccc1O)C1C(=O)c2ccccc2C1=O	13µM*	?	10µM*	8.2µM*	28%	?
O=C1CCCC/C1=C\Nc1ccc(Cl)cn1	17µM*	?	?	?	?	?
COc1ccc(/C(N)=N/OC(=O)c2ccc3c(c2)OCO3)cc1OC	3µM*	?	?	?	?	?
CCCC(C)NC(=O)CN1C(=O)NC2(CCc3ccccc32)C1=O (centres undefined)	2%	-2%	.	0%	6%	0%
CC(Sc1ccc(Cl)cc1)C(=O)Nc1ccc2c(c1)OCO2 (centres undefined)	-1%	-2%	10%	-1%	-1%	1%
CCc1nn(CC(=O)NCC(C)c2ccccc2)c(=O)c2cc3c(OC)cccc3n12 (centres undefined)	0%	.	1%	.	.	.
O=C(NCCO)c1cc2c(s1)CCC2	0%	3%	17%	-1%	-10%	-6%
Cn1cccc1C(=O)N1CCC2(CC1)CCN(c1ncccn1)CC2	.	.	-36%	.	.	.
CC(=O)Nc1ccc(N=NC2C(=O)N(C(N)=S)N=C2C)cc1 (centres undefined)	12µM*	?	.	?	?	?
SMILES	FLuc modulator	p53 reactivator	SMN2 splice up	ELG1 genotox	Rab9 promoter act	NPC1 promoter act
COC(=O)c1c(C)[nH]c(C(=O)CC#N)c1C	-7%	0%	?	7%	4%	-2%
CCC(=O)Nc1ccc(C(=O)Cn2nc(C(=O)O)c3ccccc3c2=O)cc1	-14%	-7%	27%	1%	-2%	-3%
O=C(CSc1nc2c([nH]c3ccccc32)c(=O)n1-c1ccccc1)Nc1ccc2c(c1)OCCO2	2%	.	.	.	.	.
CCOC(=O)C1CCCN(C(=O)CCC(=O)Nc2ccc3nc(N4CCOCC4)cc(C)c3c2)C1 (centres undefined)	17µM*	?	.	?	?	?
Cc1csc(NC(=O)c2ccc(OCC3CCCO3)cc2)n1 (centres undefined)	5.4µM*	20%	1.4µM*	-7%	0.45µM*	?
CCOC(=O)c1ccc(COC(=O)c2nonc2N)cc1	15µM*	0%	-13%	0%	2%	1%
CCc1ccc2oc(-c3ccc(NC(C)=O)cc3)nc2c1	1.9µM*	.	.	3.3µM*	0.63µM*	?
CN(CCCNC(=O)c1cn(C)c2ccc(S(=O)(=O)N(C)C)cc2c1=O)c1ccccc1	6%	7%	-11%	-2%	-4%	-1%
COc1ccc(-c2nnc(SC(C)C(=O)Nc3cccc(Cl)c3)o2)cc1 (centres undefined)	-18%	21%	16µM*	21µM*	4µM*	?
Cc1cccc(NS(=O)(=O)c2ccc3c(c2)OCCO3)c1	4%	6%	14µM*	-7%	-1%	-1%
NC(=O)/N=N/C(N)=O	.	.	-10%	.	.	.
O=C(c1cn(CCOc2ccccc2F)c2ccccc12)C1CCCCC1	0%	.	10%	.	.	.
CSc1nnc(-c2ccc([N+](=O)[O-])cc2)o1	-3%	12%	.	10%	12%	-4%
CC(=O)c1c(C)[nH]c(C(=O)Nc2nccs2)c1C	24µM*	?	13µM*	?	2.8µM*	?
CN(CC(=O)Nc1c(Cl)cccc1Cl)C(=O)c1cccn1C	0%	-1%	.	0%	6%	-1%
COc1ccc(O)c(/C=N/N=C2/C(=O)Nc3ccccc32)c1	4.8µM*	3%	-4%	5%	1%	-2%
CCc1ccc(NC(=O)c2[nH]c(C)c(C(C)=O)c2C)cc1	12µM*	?	.	?	1.6µM*	1.6µM*
Cn1nccc1C(=O)Nc1ccc2c(c1)OCCO2	12µM*	5%	.	?	1.6µM*	3.2µM*
CCCN(CC(=O)Nc1ccccc1C)C(=O)c1ccc(COc2ccccc2)cc1	2%	-2%	.	-8%	10%	2%
